Tau fibril ThT: qHTS for Inhibitors of Tau Fibril Formation, Thioflavin T Binding | Microtubule-associated protein tau (Homo sapiens), P10636 | recombinant tau K18 P301L, heparin-induced fibrillization, ThT fluorescence | Potency, µM (titrated, usually from 57.4 µM), inactives show at the highest dose activity, negative = inhibition, most hits filed as inhibitors | 2.1% of 270,000 active; note: nearly all actives have a fitted effect of over 55% in size
Target sequence (P10636 561-689 P618L limits assumed): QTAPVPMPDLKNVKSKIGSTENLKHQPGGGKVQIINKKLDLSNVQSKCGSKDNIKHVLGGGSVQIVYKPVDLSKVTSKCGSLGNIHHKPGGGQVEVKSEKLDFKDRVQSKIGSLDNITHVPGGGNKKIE
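Aggregation was driven by heparin (20 uM final) acting on recombinant tau […] bearing P301L in 100 mM sodium acetate pH 7; fibrils were detected with Thioflavin T.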
Tau fluor cs: Counterscreen qHTS for Inhibitors of Tau Fibril Formation, Fluorescence Polarization. tau K18 P301L Alexa594 fluorescence, heparin fibrillization. Potency, µM (top dose mostly 57.7 µM), for the others: at the top dose activity change, negative = decrease. 0.93% of 280,000 active; note: nearly all actives have a fitted effect of over 55% in size
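Human tau K18 P301L (15 uM unlabeled, 0.24 uM Alexa 594-labeled) in 100 mM sodium acetate pH 7 with 20 uM heparin, 6 hr at 37 C. ThT 30 uM added, 1 hr ambient; Alexa 594 FP and total fluorescence read at 555/632 nm.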
Tau fibril FP: qHTS for Inhibitors of Tau Fibril Formation, Fluorescence Polarization. 0.39% of 280,000 active. K18 P301L tau heparin fibrillization, Alexa594 FP, 6 h. Potency, µM (highest dose often 57.7 µM), for inactives: at the highest dose activity, negative = inhibition, hits mostly inhibitors. AID 1468, 2008. Microtubule-associated protein tau (Homo sapiens), P10636; note: nearly all actives have a fitted effect of over 55% in size
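Quantitative HTS format: compounds meet 15 uM recombinant K18 P301L tau and Alexa 594-tau tracer in 100 mM sodium acetate pH 7; 20 uM heparin triggers fibrillization at 37 C over 6 hr; FP gives the signal.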
NPSR antag: qHTS Assay for Antagonists of the Neuropeptide S Receptor: cAMP Signal Transduction. Q6W5P4. 1% of 220,000 active. Potency, µM (top dose mostly 38.3 µM), for the others: at the highest dose activity change, negative = inhibition, hits mostly inhibitors. CHO-NPSR cells, cAMP TR-FRET, antagonist mode; note: nearly all actives have a fitted effect of over 50% in size
Target sequence (Q6W5P4 whole entry, looked up): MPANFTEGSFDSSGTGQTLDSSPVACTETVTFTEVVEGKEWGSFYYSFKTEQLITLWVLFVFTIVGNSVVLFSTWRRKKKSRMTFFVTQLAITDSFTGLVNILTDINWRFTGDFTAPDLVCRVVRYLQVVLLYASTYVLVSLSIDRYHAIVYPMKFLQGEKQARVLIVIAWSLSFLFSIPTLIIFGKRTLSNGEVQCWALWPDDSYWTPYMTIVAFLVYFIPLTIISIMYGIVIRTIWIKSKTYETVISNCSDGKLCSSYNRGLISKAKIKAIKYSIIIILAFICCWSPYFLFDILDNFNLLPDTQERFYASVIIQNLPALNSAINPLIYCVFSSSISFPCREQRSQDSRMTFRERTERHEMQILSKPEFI
Luc counter: Counterscreen for Luciferase (Kinase-Glo TM) Inhibition | Luciferin 4-monooxygenase (Photuris pensylvanica), Q27757 | Kinase-Glo luciferase, ATP luminescence, 8 min | Potency, µM (doses to about 38.3 µM), for the others: top-dose activity change, negative = inhibition, usual class: inhibitors | 0.28% of 200,000 active; note: nearly all actives have a fitted effect of over 60% in size
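Compounds were added to a substrate mix at pH 7.2 (50 mM imidazole, 10 uM ATP, within the enzyme's linear range), followed by Kinase-Glo detection reagent; luminescence was measured after 8 minutes at ambient temperature.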
An asterisk follows results filed as active; ? = inconclusive; . = no result given; [ ] = remark or other dose. Sampled rows, rich in hits. Any-hit rate of the full collection: about 3.3%. Calls come from the whole dose curve; as a rule, active = well fitted curve in the direction sought with a large enough effect; inconclusive = small, poorly fitted or top-dose-only effect, or another doubt; inactive = no such curve, though single readings can be large; an effect the other way counts as inactive or inconclusive. % is set by controls: 0 for no effect and ±100 for the full control effect; potency is the fitted concentration of half-maximal effect.

SMILES | Tau fibril ThT | Tau fluor cs | Tau fibril FP | NPSR antag | Luc counter
Cc1cnc2c(c1SCC(=O)NCc1ccc(F)cc1)c(=O)n(C)c(=O)n2C | -6% | -7% | ? | . | .
Nc1c(N=Nc2ccc(-c3ccc(N=Nc4cc(S(=O)(=O)O)c5ccccc5c4N)cc3)cc2)cc(S(=O)(=O)O)c2ccccc12 | 1.1µM* | -7% | -15% | . | ?
Cc1ccc(-n2c(C)nc3c(cnn3-c3ccccc3Cl)c2=O)cc1C | -7% | -8% | 4% | -16%[46.1 µM] | -2%
CC1=C(C#N)c2nc(N)c(C#N)c(C)c2/C1=C\c1ccc(C)cc1 | 18µM* | ? | ? | -15%[46.1 µM] | -3%
COc1ccc(CCn2c(NN)nc3c2c(=O)[nH]c(=O)n3C)cc1 | . | ? | ? | 0% | .
O=C(CCCc1c[nH]c2ccccc12)Nc1ccc2ccccc2c1 | ? | 8.9µM*[quencher] | ? | -15% | 2%
Cc1cc(C(=O)Nc2nc3ccc(S(C)(=O)=O)cc3s2)c(C)o1 | -17% | -9% | 10% | 29%[46.1 µM] | ?
CCn1cc(C(=O)NCC2CCCO2)c(=O)c2cc(S(=O)(=O)N3CCCCCC3)ccc21 (stereo unspecified) | -5% | -16% | 1% | 3.2µM* | -1%
Cc1ccc(/C=c2\sc3nc(-c4ccco4)nn3c2=O)o1 | 18µM* | -29% | ? | 4%[46.1 µM] | -8%
CC(C)n1c(O)c(/C=C2\C=NN=C2c2ccccc2)sc1=S | -11% | ? | 14µM* | ? | .
Cc1cccc(OCCN2CSC(=S)N(C)C2)c1 | -13% | -7% | 6% | 6%[46.1 µM] | 2%
Cc1cc(NC(=O)c2ccc(-c3ccc(Br)cc3)o2)cc(-c2nc3ncccc3o2)c1O | ? | -26% | -8% | . | .
Oc1ccc(Nc2nc3ccccc3nc2Nc2ccc(O)cc2)cc1 | 16µM* | 7.1µM*[quencher] | ? | 10µM* | 3%
CCOC(=O)c1c(NC(=O)c2ccc(OCC)c(Br)c2)sc2c1CCCC2 | -5% | -12% | -4% | . | .
COc1cc2c(cc1OC)-c1cc3cc(OC)c(OC)cc3c(=O)n1CC2 | ? | -27% | 7% | . | 0%
COc1ccc(Br)cc1CNC(=O)c1cnc2sc(N3CCCC3)nn2c1=O | 2% | -2% | -5% | . | .
Cc1ccc(NC(=O)c2ccc(NC(=O)N3CCSc4ncccc43)cc2)cc1Cl | -1% | -29% | ? | . | .
COC(=O)c1ccc(N2CCC(c3cc(-c4ccc(OC)cc4)n[nH]3)CC2)c([N+](=O)[O-])c1 | 3.5µM* | ? | ? | -10%[46.1 µM] | -3%
Cc1ccc(-c2nnc(Cc3ccc(Cl)cc3)o2)cc1 | -15% | -11% | 3% | -14%[46.1 µM] | -2%
COc1cc(Nc2ncc3c(n2)CCN(Cc2ccc(OC(C)C)c(OC)c2)C3)cc(OC)c1 | ? | ? | 11% | . | .
COc1ccc(CCNc2ncnc3c2cnn3-c2cc(Cl)ccc2C)cc1 | -6% | -27% | -5% | . | .
O=C(Nc1ccc(Cl)c(Cl)c1)Nc1nnc(CC2=CCCCC2)s1 | 11% | ? | 8.9µM* | -11% | 0%
COC(=O)[C@@H]1C[C@@]2(O)[C@@H](O)[C@@H](O)[C@@H](O)C[C@H]2N1Cc1ccc(Cl)cc1 | -1% | -2% | 2% | 14% | -4%
O=C(Nc1ccc(NC(=O)c2ccccn2)cc1)C(=O)Nc1ccc2c(c1)OCCO2 | ? | -14% | -13% | 4% | 1%
Cc1nc2ncccn2c1-c1csc(Nc2ccc(N(C)C)cc2)n1 | 13µM* | ? | -2% | 4% | 3%
SMILES | Tau fibril ThT | Tau fluor cs | Tau fibril FP | NPSR antag | Luc counter
CC1=NN(c2ccc([N+](=O)[O-])cc2)C(c2ccccc2)C1 (stereo unspecified) | ? | ? | 2% | -19% | 0%
O=C(Nc1ccc(Nc2ccccc2)cc1)C(Cl)Cl | ? | ? | ? | -30% | -5%
N#CC1=C(S)N(c2ccccc2)C(c2ccc(-c3cccc(Cl)c3)o2)NC1=O (stereo unspecified) | 22µM* | -28% | ? | -51% | 6%
Cc1cc(/C=N/n2cnnc2)c(C)n1-c1ccc(OCc2ccccc2F)cc1 | ? | -19% | 2% | ? | -4%
O=C(O)CCNS(=O)(=O)c1ccc2ccccc2c1 | -10% | -7% | -3% | -3%[46.1 µM] | 5%
CC(=O)Nc1ccc(Nc2nc(-c3ccccc3)nc3ccccc23)cc1 | ? | 14µM*[quencher] | -3% | -11% | .
Cc1cccc(N2CCN(c3ccc(NC(=O)/C=C(/C(=O)O)c4ccccc4)cc3)CC2)c1 | 8.9µM* | ? | ? | -4%[46.1 µM] | 3%
N#Cc1c(/N=C/c2cccs2)sc2c1CCCCC2 | 3.2µM* | -26% | -6% | -16%[46.1 µM] | ?
O=C1NN(c2ccccc2)C(=O)/C1=C/c1ccc(Sc2ccc(Cl)cc2)o1 | 11µM* | ? | -17% | ? | .
CC1=NN(CCC#N)C(=O)/C1=C/c1ccc(N(C)C)cc1 | 25µM* | -10% | -7% | 2% | -14%
O=C(NNc1ccc(C(F)(F)F)cc1[N+](=O)[O-])c1ccc(NS(=O)(=O)c2ccc(F)cc2)cc1 | 14µM* | 11µM*[quencher] | ? | 10µM* | ?
COc1ccc(/C(C)=N/Nc2nc3ccccc3nc2C)cc1OC | 13µM* | ? | ? | -26% | .
C[C@@]12C=Cc3occc3C1CC[C@@]13C[C@@H](CCC12)[C@@](O)(CO)C3 (stereo partly specified) | 11µM* | ? | 10µM* | . | 4%[39.9 µM]
Cc1ccc(C)c(CSC2=NC(C)(C)Nc3ccccc32)c1 | ? | 11µM*[quencher] | 1% | . | .
Cc1ccc2c(c1)N(C(=O)CCC(=O)NCc1cccs1)CCO2 | -10% | -11% | 5% | . | .
Cc1ccc(-c2nc(-c3ccccn3)no2)cc1 | -18% | -9% | -2% | -2%[46.1 µM] | 3.2µM*
CC/C(=N\NC(=O)CSc1ncccn1)c1ccc2c(c1)OCCO2 | 4% | 3% | -1% | 6% | 12%
CC(=O)N(Cc1ccc(F)cc1)C1=C(NCc2ccccc2)C(=O)c2ccccc2C1=O | 28µM* | ? | -5% | ? | 17%
COc1ccccc1Nc1c2c(nc3ccc(NC(=O)c4cccc(OC)c4OC)cc13)CCCC2 | ? | ? | 4% | . | .

Compound activity (PubChem)
